From the OligoGym collection come the findings set out here.

Targets include CSGALNACT1; CT47A1; CSTF3; CSH1; CYLC1; CYP2E1; CYP20A1.
Common to all, as to experiment: pooled miR-30 sensor sort-seq; sequence = guide strand
Conditions in all cases: shRNA
Further: reference of the scale not given here.

As to TATTGATGAAGTCTGACCGATA, the sensor-assay potency score (higher = more potent) with CSGALNACT1 is -0.823.
Consider TTGACGGTTCTCTATGAGGATG, for which the sensor-assay potency score (higher = more potent) in the assay with CT47A1 was -1.48.
The sequence TACTGCATTACTTTCCACGGGG returned a sensor-assay potency score (higher = more potent) in the assay with CSTF3 of 0.0681.
Turning to TGTTTTCTGCATCCTTCTCTTT, the sensor-assay potency score (higher = more potent) with CT47A1 was -1.05.
Consider TACTCGGGCACCTAGAAGCCAC, for which the sensor-assay potency score (higher = more potent) in the assay with CSH1 is -1.13.
Take ATTTAGTGACTTCCTCTGGGGC: the sensor-assay potency score (higher = more potent) in the assay with CT47A1 is -0.669.
For the sequence TTGGACTGCATGCACATCTTGT, the sensor-assay potency score (higher = more potent) in the assay with CSGALNACT1 is -0.464.
Turning to TTGTTTTTTCTCAAGAACCATG, the sensor-assay potency score (higher = more potent) with CSTF3 was -1.15.
In the case of TTGCTGTGGAGATACTTGCGAT, the sensor-assay potency score (higher = more potent) with CSGALNACT1 was -1.14.
Turning to TTGATCATCGGATTAACACAAC, in the assay with CSTF3, the sensor-assay potency score (higher = more potent) is -0.951.
Consider TATCTGAGTCCTCCTCGGCGCT, for which the sensor-assay potency score (higher = more potent) with CT47A1 was -1.49.
TTAAATTTCATAAACTACCAGT: in the assay with CSGALNACT1, the sensor-assay potency score (higher = more potent) is -0.16.
Take TTCTGGTATCTTCTCTTGCTTT: in the assay with CSTF3, the sensor-assay potency score (higher = more potent) is -0.975.
TGAACTTGTATCTATCTACTAG: the sensor-assay potency score (higher = more potent) with CSTF3 is -0.0129.
On to TTCATCTGAATCCTCGTTGGGC, for which, in the assay with CSTF3, the sensor-assay potency score (higher = more potent) stood at 0.448.
For TTTGGTATCTTGCATCTTCGGA, the sensor-assay potency score (higher = more potent) with CSTF3 is -0.026.
In the case of TTAGCTGTGCAATACCACCTTC, the sensor-assay potency score (higher = more potent) with CSGALNACT1 is -0.0505.
As to TATTAGTACAAACCATTCCTTC, in the assay with CSGALNACT1, the sensor-assay potency score (higher = more potent) is -0.885.
On to TCACCTTGTTTTCTGCATCCTT, for which the sensor-assay potency score (higher = more potent) in the assay with CT47A1 was 0.106.
Consider TATCTTTTTGTGAACAATTTTT, for which the sensor-assay potency score (higher = more potent) with CYLC1 is -1.47.
The same measure, in the same setting: under TTGTCATGTCTAGTAACTGTTA stands -0.717; under TTGATGGAGGAACTCTACCTGT, -0.867.
The same measure, in the same setting: to TTGGATGACATTCTGAATCCTC belongs 0.399; to TTTAGTTTTCTCTTCTACTATT, -1.07.
The same measure, in the same setting: under TTCAGTATCTGAACCTTTGATT stands -0.393; under TTCATCTTTCTGACTCTCCTTT, 0.625.
Take ATAGTCACTGTACTTGAACTTT: the sensor-assay potency score (higher = more potent) with CYP2E1 was -0.806.
Take TCCTTCAATATCTTGAAGCTGG: in the assay with CYP20A1, the sensor-assay potency score (higher = more potent) is -0.788.
TAATTTTTTCTTATCCTTCTTT gave a sensor-assay potency score (higher = more potent) in the assay with CYLC1 of 0.0107.
Take TTGAAATAGTCACTGTACTTGA: the sensor-assay potency score (higher = more potent) with CYP2E1 is -0.183.
